PubChem BioAssay (NCATS)
Results filed as inconclusive are left out. A number with no mark means an inactive call. Activity calls are given as the source filed them. Calls come from the whole dose curve; as a rule, active = well fitted inhibition curve with a large enough effect; inconclusive = small, poorly fitted or top-dose-only effect; inactive = flat fitted curve, though single readings scatter.

Tests used:
[1] = Drug repurposing screens with cells derived from glioblastoma tumor samples (AID 1345199); conditions: GBM patient neurospheres viability, ATP luminescence, 48 h; note: nearly all actives have a fitted effect of over 40% in size
How it was run: (§1)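 Primary testing used CD133+ neurospheres from four GBM patients, seven concentrations, 48 h exposure and ATP-based viability; confirmation added three slower-growing patient lines.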

astro = control astrocytes; assay: as above; conditions: viability, ATP luminescence, 48 h; series mostly up to 45.9 µM
How it was run: as §1

[2] = at 45.9 µM (top of the series), tumour line B
[3] = at 45.9 µM (top of the series), tumour line D
[4] = at 46 µM (top of the series), tumour line A
[5] = at 46.1 µM (top of the series), tumour line C
[6] = at 20 µM (top of the series), tumour line C
[7] = at 21.2 µM (top of the series), tumour line B
[8] = at 21.2 µM (top of the series), tumour line D
[9] = at 21.3 µM (top of the series), tumour line A
% is set by controls: 0 for no effect and ±100 for the full control effect; potency is the fitted concentration of half-maximal effect.

Question: Which results are given for `C[C@]12CCC(=O)C=C1CC[C@@H]1[C@@H]2[C@@H](O)C[C@@]2(C)[C@H]1CC[C@]2(O)C(=O)COP(=O)(O)O`?
Answer: activity, negative = cell killing [1, 2]: -5.72%; activity, negative = cell killing [1, 3]: -20.1%; activity, negative = cell killing [1, 4]: -14%; activity, negative = cell killing [1, 5]: -20.1%; Potency (astro): inactive

Question: Which results are given for `CO[C@H]1C[C@H](O[C@H]2[C@H](C)[C@@H](O[C@@H]3O[C@H](C)C[C@H](N(C)C)[C@H]3OC(C)=O)[C@@H](C)C[C@]3(CO3)C(=O)[C@H](C)[C@@H](OC(C)=O)[C@@H](C)[C@@H](C)OC(=O)[C@@H]2C)O[C@@H](C)[C@@H]1OC(C)=O`?
Answer: activity, negative = cell killing [1, 6]: -16.4%; activity, negative = cell killing [1, 7]: -6.68%; activity, negative = cell killing [1, 8]: -16.6%; activity, negative = cell killing [1, 9]: -20.4%

Question: For `CO/N=C(\C(=O)N[C@@H]1C(=O)N2C(C(=O)O)=C(CSc3cnns3)CS[C@H]12)c1csc(N)n1`, which activity, negative = cell killing [1, 2] is on record?
Answer: -0.235%

Question: And the activity, negative = cell killing [1, 3]?
Answer: 11.9%

Question: With `CCOC(=O)C1=C(C)NC(C)=C(C(=O)OCC)C1c1ccccc1C=CC(=O)OC(C)(C)C` as the compound, how does the activity, negative = cell killing [1, 5] read?
Answer: 2.25%

Question: And the Potency ([1]; tumour line A)?
Answer: 2.24 µM (active)

Question: What about the Potency ([1]; tumour line D) of the same compound?
Answer: 12.6 µM (active)

Question: Which activity, negative = cell killing [1, 4] does the source give for `C=CC1=C(C)C2=CC3=NC(=C(CC(=O)[O-])C4=NC(=C(C)C4=C([O-])[O-])C=c4[n-]c(c(C)c4CC)=CC1=N2)C(CCC(=O)[O-])C3C.[Cu+2].[Na+].[Na+].[Na+]` (stereo not given) here?
Answer: -28%

Question: And the activity, negative = cell killing [1, 5]?
Answer: 10.7%

Question: Which activity, negative = cell killing [1, 6] does the source give for `C[C@H](CCC(=O)O)[C@H]1CC[C@H]2[C@@H]3[C@H](O)C[C@@H]4C[C@H](O)CC[C@]4(C)[C@H]3CC[C@]12C` here?
Answer: 0.416%

Question: What about the activity, negative = cell killing [1, 7] of the same compound?
Answer: 1.96%

Question: What about the activity, negative = cell killing [1, 8] of the same compound?
Answer: 6.12%

Question: What about the activity, negative = cell killing [1, 9] of the same compound?
Answer: -15.4%

Question: With `Cc1cc(C(=O)NNCc2ccccc2)no1` as the compound, how does the activity, negative = cell killing [1, 6] read?
Answer: -3.86%

Question: What about the activity, negative = cell killing [1, 7] of the same compound?
Answer: -7.11%

Question: What about the activity, negative = cell killing [1, 8] of the same compound?
Answer: -19.1%

Question: What about the activity, negative = cell killing [1, 9] of the same compound?
Answer: -21.8%

Question: With `CC(=O)Oc1cc(C)c(OC(C)=O)c2ccccc12` as the compound, how does the activity, negative = cell killing [1, 2] read?
Answer: -16.5%

Question: What about the activity, negative = cell killing [1, 5] of the same compound?
Answer: 0.711%

Question: With `CN1CCC(CN2c3ccccc3Sc3ccccc32)C1` (stereo not given) as the compound, how does the activity, negative = cell killing [1, 5] read?
Answer: 0.543%

Question: What about the Potency ([1]; tumour line A) of the same compound?
Answer: 7.08 µM (active)

Question: What about the Potency ([1]; tumour line B) of the same compound?
Answer: 35.5 µM (active)

Question: What about the Potency ([1]; tumour line D) of the same compound?
Answer: 17.8 µM (active)

Question: For `CC1=C(/C=C/C(C)=C/C=C/C(C)=C/C=C/C=C(C)/C=C/C=C(C)/C=C/C2=C(C)C(=O)CCC2(C)C)C(C)(C)CCC1=O`, which activity, negative = cell killing [1, 2] is on record?
Answer: -0.298%

Question: And the activity, negative = cell killing [1, 3]?
Answer: 9.62%

Question: What about the activity, negative = cell killing [1, 5] of the same compound?
Answer: -24.8%

Question: For `C=CCSSSCC=C`, which activity, negative = cell killing [1, 2] is on record?
Answer: -7.75%

Question: What about the activity, negative = cell killing [1, 3] of the same compound?
Answer: -21.3%

Question: What about the activity, negative = cell killing [1, 4] of the same compound?
Answer: -14.2%

Question: What about the activity, negative = cell killing [1, 5] of the same compound?
Answer: -8.17%

Question: For `CCC(=O)NCCC1CCc2ccc3c(c21)CCO3` (stereo not given), which activity, negative = cell killing [1, 2] is on record?
Answer: -16.2%

Question: What about the activity, negative = cell killing [1, 5] of the same compound?
Answer: -14.5%

Question: What about the Potency ([1]; tumour line A) of the same compound?
Answer: 11.2 µM (active)

Question: Which activity, negative = cell killing [1, 5] does the source give for `CCc1ccc2c(c1)N(CC(C)CN(C)C)c1ccccc1S2` (stereo not given) here?
Answer: 11.1%

Question: And the Potency ([1]; tumour line A)?
Answer: 4.47 µM (active)

Question: And the Potency ([1]; tumour line B)?
Answer: 25.1 µM (active)

Question: Which activity, negative = cell killing [1, 2] does the source give for `CCCCC(=O)O[C@]1(C(=O)CO)[C@H](C)C[C@H]2[C@@H]3CCC4=CC(=O)C=C[C@]4(C)[C@@]3(F)[C@@H](O)C[C@@]21C` here?
Answer: -7.12%

Question: What about the activity, negative = cell killing [1, 3] of the same compound?
Answer: -22.7%

Question: What about the activity, negative = cell killing [1, 5] of the same compound?
Answer: -23.5%

Question: With `CC1=C(/C=C/C(C)=C/C=C/C(C)=C/CO)C(C)(C)CCC1` as the compound, how does the activity, negative = cell killing [1, 2] read?
Answer: -16.9%

Question: What about the activity, negative = cell killing [1, 3] of the same compound?
Answer: -16.1%

Question: And the Potency ([1]; tumour line A)?
Answer: 31.6 µM (active)

Question: What does the source list for `CCN(CC)Cc1cc(Nc2ccnc3cc(Cl)ccc23)ccc1O`?
Answer: activity, negative = cell killing [1, 6]: -18.3%; Potency ([1]; tumour line A): 12.6 µM (active); Potency ([1]; tumour line D): 14.1 µM (active)

Question: Which activity, negative = cell killing [1, 2] does the source give for `COC(=O)CCC(=O)CN` here?
Answer: -21.7%

Question: And the activity, negative = cell killing [1, 3]?
Answer: -18.7%

Question: What about the activity, negative = cell killing [1, 4] of the same compound?
Answer: -28.4%

Question: And the activity, negative = cell killing [1, 5]?
Answer: -13.1%

Question: For `CCCCC(=O)N(Cc1ccc(-c2ccccc2-c2nn[nH]n2)cc1)[C@@H](C(=O)O)C(C)C`, which activity, negative = cell killing [1, 2] is on record?
Answer: 2.85%

Question: What about the activity, negative = cell killing [1, 3] of the same compound?
Answer: -14.3%

Question: And the activity, negative = cell killing [1, 4]?
Answer: -22.5%

Question: What about the activity, negative = cell killing [1, 5] of the same compound?
Answer: 9.38%

Question: For `CN(C)CCCN1c2ccccc2C(C)(C)c2ccccc21`, which activity, negative = cell killing [1, 5] is on record?
Answer: 1.86%

Question: And the Potency ([1]; tumour line A)?
Answer: 14.1 µM (active)

Question: Which activity, negative = cell killing [1, 6] does the source give for `CC(Oc1ccccc1)C(=O)N[C@@H]1C(=O)N2[C@@H]1SC(C)(C)[C@@H]2C(=O)O` (stereo not given in full) here?
Answer: 1.64%

Question: What about the activity, negative = cell killing [1, 7] of the same compound?
Answer: -4.78%

Question: And the activity, negative = cell killing [1, 8]?
Answer: -2.95%

Question: What about the activity, negative = cell killing [1, 9] of the same compound?
Answer: 2.19%

Question: Which activity, negative = cell killing [1, 2] does the source give for `CCCC(=O)O[C@]1(C(=O)COC(C)=O)CC[C@H]2[C@@H]3C[C@H](F)C4=CC(=O)C=C[C@]4(C)[C@@]3(F)[C@@H](O)C[C@@]21C` here?
Answer: -13.7%

Question: What about the activity, negative = cell killing [1, 3] of the same compound?
Answer: -22.5%

Question: What about the activity, negative = cell killing [1, 4] of the same compound?
Answer: -29.1%

Question: And the activity, negative = cell killing [1, 5]?
Answer: -14.3%

Question: With `CC(=O)O[C@]1(C(C)=O)CC[C@H]2[C@@H]3CCC4=CC(=O)CC[C@]4(C)[C@@]3(F)[C@@H](O)C[C@@]21C` as the compound, how does the activity, negative = cell killing [1, 2] read?
Answer: -7.13%

Question: And the activity, negative = cell killing [1, 3]?
Answer: -7.73%

Question: What about the activity, negative = cell killing [1, 4] of the same compound?
Answer: 6.04%

Question: And the activity, negative = cell killing [1, 5]?
Answer: 8.8%

Question: Which activity, negative = cell killing [1, 5] does the source give for `O=C1CSC2(CCN(CCCN3c4ccccc4Sc4ccc(Cl)cc43)CC2)N1` here?
Answer: -24.2%

Question: And the Potency ([1]; tumour line A)?
Answer: 3.16 µM (active)

Question: And the Potency ([1]; tumour line D)?
Answer: 20 µM (active)

Question: Which activity, negative = cell killing [1, 2] does the source give for `C[C@H]1C[C@H]2[C@@H]3CCC4=CC(=O)C=C[C@]4(C)[C@@]3(F)[C@@H](O)C[C@]2(C)[C@@]1(O)C(=O)CO` here?
Answer: -16%

Question: And the activity, negative = cell killing [1, 3]?
Answer: -25%

Question: What about the activity, negative = cell killing [1, 4] of the same compound?
Answer: -24.5%

Question: Which results are given for `COC(=O)[C@H]1[C@H]2C[C@@H]3c4[nH]c5ccccc5c4CCN3C[C@H]2C[C@@H](OC(=O)c2cc(OC)c(OC)c(OC)c2)[C@@H]1OC`?
Answer: activity, negative = cell killing [1, 2]: -12.2%; activity, negative = cell killing [1, 5]: -12.2%; Potency ([1]; tumour line A): 12.6 µM (active)

Question: What does the source list for `CCOc1ccc2c(c1)C(C)=CC(C)(C)N2`?
Answer: activity, negative = cell killing [1, 5]: -10%; Potency ([1]; tumour line A): 39.8 µM (active)
